Screening results: PubChem, The Scripps Research Institute Molecular Screening Center
This is a sample that favours compounds with a hit; in the whole collection about 4.1% have one here.
DAX1 inh-1: blocks DAX1 repression of SF-1 activated StAR promoter; HEK293T StAR-luciferase reporter, SF-1/DAX-1 repression relief; inhibition, % at 6.8 µM; 370,000 compounds, 1.1% hits;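 active = inhibition above the mean over all tested compounds plus 3 SD, cut at about 3.6% in these data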;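 note: 0% = DAX-1 cells with DMSO and 100% = cells lacking DAX-1 with DMSO; higher inhibition means more luminescence from relief of DAX-1 repression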
DAX1 inh-2: NR0B1 (DAX1) inhibition; P51843; HEK293 Gal4-DAX1 luciferase reporter, luminescence; inhibition, % at 6.75 µM; 340,000 compounds, 0.99% hits; AID 504766;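 active = inhibition above the mean over all tested compounds plus 3 SD, cut at about 4.2% in these data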;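 note: 0% = DAX1-transfected cells with DMSO and 100% = empty-vector control cells with DMSO; inhibition shows as a rise in luminescence from relieved DAX1 repression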
hcDAF-12 act: activates DAF-12 receptor from parasite H. contortus; 370,000 compounds, 1.4% hits; activation, % at 6.8 µM; HEK293 hcDAF-12 lit1-tk-luc reporter, luminescence; 0% DMSO, 100% Δ7-dafachronic acid; AID 652067;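 active = activation above the mean of all tested compounds plus 3 SD, cut at about 5.5% in these data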;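 note: 100% = response to 3 µM Δ7-dafachronic acid high control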
ssDAF12 agonist: activators of S. stercoralis DAF-12 nuclear receptor; HEK293 ssDAF-12/GRIP1 lit1-tk-luc reporter, luminescence; % of 3 µM dafachronic acid response; activation, % at 6.8 µM; 370,000 compounds, 1% hits; AID 652126;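 active = activation above the mean over all tested compounds plus 3 SD, cut at about 0.9% in these data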;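 note: 0% = DMSO-only wells and 100% = 3 µM delta7-dafachronic acid wells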
hgDAF-12 ag: hgDAF-12 agonism, primary luciferase screen | activation, % at 6.8 µM | 370,000 compounds, 1.8% hits | HEK293 GAL4-hgDAF12 UAS-luciferase reporter, agonist luminescence; normalized to butyrate control | AID 687014;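 active = activation above a cutoff set at the mean of all screened compounds plus 3 SD, cut at about 10% in these data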;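 note: 0% = DMSO wells and 100% = sodium butyrate wells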
DAX1 conf: confirmation of human DAX1 (NR0B1) inhibitors; 2,400 compounds, 87% hits; AID 652134; shares compounds with DAX1 inh-1; HEK293T StAR-promoter luciferase reporter, SF-1/DAX-1 repression; inhibition, % at 6.8 µM;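 active = inhibition above the average of every tested compound plus 3 SD, cut at about 3.8% in these data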;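 note: 0% = DAX-1 cells with DMSO and 100% = no DAX-1 control cells with DMSO; active compounds raise luminescence by relieving repression of the StAR reporter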
Target sequence (P51843 whole entry, looked up): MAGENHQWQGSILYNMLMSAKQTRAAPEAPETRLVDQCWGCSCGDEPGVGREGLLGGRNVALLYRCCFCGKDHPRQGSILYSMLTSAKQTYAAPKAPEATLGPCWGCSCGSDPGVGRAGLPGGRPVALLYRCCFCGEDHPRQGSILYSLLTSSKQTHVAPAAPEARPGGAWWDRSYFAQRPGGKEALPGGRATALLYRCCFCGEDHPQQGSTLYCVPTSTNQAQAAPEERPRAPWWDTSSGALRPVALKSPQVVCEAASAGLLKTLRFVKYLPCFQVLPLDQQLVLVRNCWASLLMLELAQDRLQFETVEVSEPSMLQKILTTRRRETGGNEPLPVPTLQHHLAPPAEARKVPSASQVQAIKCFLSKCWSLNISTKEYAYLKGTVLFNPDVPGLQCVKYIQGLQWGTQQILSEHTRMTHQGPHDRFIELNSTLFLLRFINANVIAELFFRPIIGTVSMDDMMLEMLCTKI
SF1 mutant ctr: counter-screen for DAX1 inhibitors: nonselective inhibitors with SF-1 AF2 mutant. shares compounds with DAX1 inh-1. HEK293 StAR-luciferase, luminescence. inhibition, % at 6.8 µM. 2,400 compounds, 78% hits;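 active = inhibition above the mean of all tested compounds plus 3 SD, cut at about 3% in these data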;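 note: 0% = DAX-1 transfected cells with DMSO and 100% = cells without DAX-1 with DMSO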
Numbers without * were called inactive; · = no result shown.

SMILES	DAX1 inh-1	DAX1 inh-2	hcDAF-12 act	ssDAF12 agonist	hgDAF-12 ag	DAX1 conf	SF1 mutant ctr
Cc1ccc(CN2CC(C(=O)NC(c3nc4ccccc4[nH]3)C(C)C)CC2=O)cc1 (stereo unspecified)	-1.5	-0.3	1.0	-0.9	0.8	·	·
CC(=O)CC[C@H]1CC[C@]2(CCCN(Cc3nccn3C)C2)O1	0.8	·	0.2	-1.2	-2.6	·	·
CCOc1ccc(NC(=O)c2ccccc2O)cc1	3.1	-1.0	5.2	0.1	12.3*	·	·
Cc1nn(-c2nc3ccccc3s2)c(N)c1-c1ccc(Cl)cc1	0.1	1.0	-1.9	-0.5	1.8	·	·
Cc1c(C(=O)NCC2CCCO2)oc2ccccc12 (stereo unspecified)	1.7	0.5	1.1	-0.4	7.0	·	·
CC1=C(C(=O)N(C)C)CC(CC(=O)NCCN2CCOCC2)C(=O)N1Cc1ccc(F)cc1 (stereo unspecified)	-0.6	1.3	-0.9	-1.5	0.5	·	·
CC(C)(C)OC(=O)NCc1cc(F)ccc1/C=C/S(=O)(=O)NCc1ccccc1	-0.4	·	-4.2	-1.1	-2.9	·	·
Cc1ccc(NC(=O)CCC(=O)c2cccs2)c(Br)c1	8.0*	1.7	3.0	-0.2	7.1	7.6*	5.5*
CCc1c2c3n4c1CCC[C@@H]4C[C@@H]3O[Si](C(C)C)(C(C)C)OC(C)C2=O (stereo partly specified)	·	·	-2.6	-0.6	1.4	·	·
COc1c(C=O)c2c(c(OC)c1OC)-c1ccc(OC)c(=O)cc1C(NC(C)=O)CC2 (stereo unspecified)	5.1*	-0.6	1.9	-0.4	-3.8	21.0*	-8.3
NC(=O)C1CCCN(C(=O)c2ccc(-c3cccc(Cl)c3Cl)o2)C1 (stereo unspecified)	5.6*	0.2	2.5	0.0	10.1	9.2*	4.8*
COC(=O)[C@]12C[C@H](CC(=O)NCCC(C)C)C(=O)N(CCc3ccc(OC)c(OC)c3)C1=C[C@H](C(C)C)O[C@@H]2C1CC1	0.1	·	-1.1	-0.9	-2.5	·	·
CCN(N=O)c1ccc(C=C2C=Cc3ccccc32)cc1	6.6*	3.2	5.8*	-0.1	19.1*	9.3*	5.7*
COc1ccc2sc(-c3ccccc3OC)c(-c3ccc(OC)c(F)c3)c2c1	-0.6	0.7	-0.2	-1.1	1.4	·	·
O=C(c1ccc(F)cc1)n1ccc(-c2cnc(-c3ccccc3)s2)n1	5.0*	2.6	5.9*	0.9*	12.8*	12.5*	5.5*
CCN(C(=O)CSc1ncccn1)c1c(N)n(Cc2ccccc2)c(=O)[nH]c1=O	4.7*	1.3	0.1	-1.2	0.5	1.4	1.6
c1ccc(C2=NNC(=NC3CC3)SC2)cc1	6.8*	-1.9	5.1	0.8	11.8*	5.3*	1.7
COC(=O)[C@]12C[C@H](CC(=O)NCC34CC5CC(CC(C5)C3)C4)C(=O)N(Cc3ccco3)C1=C[C@H](C(C)C)O[C@@H]2C1CC1	-1.3	·	-0.3	-0.5	-2.2	·	·
COc1ccccc1N1CCN(CCCCOc2c(OC)cccc2OC)CC1	-0.6	-0.3	-1.3	-1.2	0.0	·	·
O=C(N/N=C/c1cccc2ccccc12)c1cccc(F)c1	5.1*	0.5	3.0	-0.3	7.9	1.6	1.8
COc1ccc(/C=C2\Sc3ccc(C(=O)NCCCN4CCCC4)cc3N(C)C2=O)cc1OC	4.6*	0.5	-0.7	-1.2	1.6	6.0*	0.0
COCCn1c(=O)[nH]c(=O)c2c1nc(-c1cc(Br)c3c(c1)OCO3)n2Cc1ccccc1	-0.2	-0.2	-1.5	-0.8	-2.4	·	·
CC(=O)N(C)c1ccc(C=C2C=Cc3ccccc32)cc1	4.9*	0.1	6.2*	0.3	6.0	2.5	-1.6
COC(CNC(=O)[C@H](Cc1ccccc1)NCC(=O)NC1CCCCC1)OC	·	·	1.4	-1.7	0.3	·	·
COc1cc(-c2cc(NC=O)c3ncc(-c4ccc(C(C)=O)cc4)n3c2)ccc1O	-1.4	·	-2.8	-1.4	10.5*	·	·
COC(=O)[C@@]12C[C@@H](CC(=O)NCc3ccc(C)o3)C(=O)N(CCc3ccc(OC)c(OC)c3)C1=CCC(C)(C)C2	5.8*	·	-0.4	-1.1	0.0	2.4	0.7
